Assay results as given in PubChem BioAssay (NCATS).
“And” between values parts separate entries of the source, which are not always exact repeats. Identical values can stand only once. Records with an inconclusive call do not appear. Some compounds were tested as several samples or in several runs, with calls that do not always agree. The source made the active and inactive calls. The call rests on the fitted dose curve; in most records, active means well fitted inhibition curve with a large enough effect; inconclusive means small, poorly fitted or top-dose-only effect; inactive means flat fitted curve, though single readings scatter.

test system: HEK293; assay: Cytotoxic Profiling of Annotated Libraries Using Quantitative High-Throughput Screening (AID 1296008); details: Five cell lines viability, CellTiter-Glo ATP luminescence, 48-72 h; max response: stronger effect = lower value; further: nearly all actives have a fitted effect of over 60% in size
Text: Cell-based phenotypic screening is a commonly used approach to discover biological pathways, novel drug targets, chemical probes and high-quality hit-to-lead molecules. Many hits identified from high-throughput screening campaign are ruled out through a series of follow-up potency, selectivity/specificity, and cytotoxicity assays. Prioritization of molecules with little or no cytotoxicity for a more in-depth downstream evaluation influence the future direction of projects, so cytotoxicity profiling of the screening libraries at early stage is essential for increasing the likelihood of candidate success. […] For the annotated library, we also examined the primary targets and mechanistic pathways regularly associated with cell death. To our knowledge, this is the first study to use high-throughput screening to profile large libraries for cytotoxicity assessment in both normal and cancer cell lines. In summary, the results generated here constitutes a valuable resource for the scientific community and provides insight on identifying cytotoxic compounds with particular mechanisms of action, and prioritizing compounds with suitable cytotoxicity profile for further evaluation.
A pintool (Kalypsys) was used to transfer 23 nL of compound solution to the 1536-well assay plates. After 48 or 72 hr incubation at 37 degree Celsius, 5% CO2 and 95% humidity, 2.5 uL of CellTiter-Glo (Promega) was dispensed into each well using a dispenser (Aspect Automation, St. Paul, MN) with solenoid valves (Lee Valves, Westbrook CT). Plates were left at room temperature for 10 min before imaging the ATP-coupled luminescence using a ViewLux microplate imager (PerkinElmer, Waltham, MA).
On the % scale 0 is the no-effect control and ±100 the full control effect; potency means the concentration at half of the fitted maximal effect.

Row | SMILES | Potency | max response | outcome
1 | Nc1ccccc1NC(=O)c1ccc(CNC(=O)OCc2cccnc2)cc1 | 7.43 µM (active) and 6.51 µM (active) | – | –
2 | CCCCc1nc2cc(C=CC(=O)NO)ccc2n1CCN(CC)CC | 3.72 µM (active) | – | –
3 | CC(C)c1nn(-c2c(Cl)cccc2Cl)c2nc(Cc3ccc(OCCO)cc3)[nH]c(=O)c12 | 59 nM (active) and 36.6 nM (active) | – | –
4 | O=C(C=Cc1cccnc1)NCCCCC1CCN(C(=O)c2ccccc2)CC1 | 0.0074 µM (active) | – | –
5 | Cc1cc(Nc2cc(CN3CCOCC3)c3nc(C)c(Cc4ccc(Cl)cc4F)n3n2)n[nH]1 | 11.8 µM (active) and 16.4 µM (active) | – | –
6 | O=c1[nH]nc(Sc2ncc([N+](=O)[O-])s2)n1-c1ccc2c(c1)OCCO2 | 9.35 µM (active) | – | –
7 | Cc1cc(N2CCOCC2)cc2[nH]c(-c3c(NC[C@@H](O)c4cccc(Cl)c4)cc[nH]c3=O)nc12 | 2.96 µM (active) and 7.31 µM (active) | – | –
8 | N#CCNC(=O)c1ccc(-c2ccnc(Nc3ccc(N4CCOCC4)cc3)n2)cc1 | 18.7 µM (active) and 23.1 µM (active) | – | –
9 | Nc1nc(Nc2ccc(S(N)(=O)=O)cc2)nn1C(=O)c1c(F)cccc1F | 5.9 µM (active) and 2.59 µM (active) | – | –
10 | N#Cc1c(O)c2c(-c3ccc(-c4ccccc4O)cc3)csc2[nH]c1=O | – | 3.13% (inactive) and -14.8% (inactive) | –
11 | COc1ccc(-c2cc3c(C)nc(N)nc3n(C3CCC(OCCO)CC3)c2=O)cn1 (stereo not given) | 66.2 nM (active) and 411 nM (active) | – | –
12 | CC[C@@H]1C(=O)N(C)c2cnc(Nc3ccc(C(=O)NC4CCC(N5CCN(CC6CC6)CC5)CC4)cc3OC)nc2N1C(C)C (stereo not given in full) | 26.4 nM (active) and 20.6 nM (active) and 13 nM (active) | – | –
13 | COc1cc2c(Oc3ccc(NC(=O)C4(C(=O)Nc5ccc(F)cc5)CC4)cc3F)ccnc2cc1OCCCN1CCOCC1 | 8.33 µM (active) and 18.4 µM (active) | – | –
14 | Clc1ccc2ncc(-c3cccc(NC4CNC4)n3)n2c1 | 18.7 µM (active) | – | inactive
15 | CCc1c2c(nc3ccc(O)cc13)-c1cc3c(c(=O)n1C2)COC(=O)[C@]3(O)CC | 14.6 nM (active) and 16.6 nM (active) | – | –
16 | COCCOc1ccc2c(c1)ncn2-c1ccc2cccc(N3CCC(N)CC3)c2n1 | 11.8 µM (active) | – | –
17 | Nc1nc(-c2nn(Cc3ccccc3F)c3ncccc23)nc(N)c1N1CCOCC1 | – | -2.05% (inactive) | –
18 | C=CC(=O)Nc1cc2c(Nc3ccc(F)c(Cl)c3)ncnc2cc1C#CC(C)(C)N1CCN(C)CC1 | 2.96 µM (active) | – | –
19 | Cc1nc2cnc3ccc(C#Cc4cccnc4)cc3c2n1-c1ccc(C(C)(C)C#N)cc1 | 0.0743 µM (active) | – | –

Row | SMILES | Potency | max response | outcome
20 | C[C@]12CC[C@H](O)CC1=CCC1C2CC[C@]2(C)C(n3cnc4ccccc43)=CCC12 (stereo not given in full) | 14.6 µM (active) | -24.7% (inactive) | –
21 | CC1(C)OC2=C(C(=O)c3ccccc3C2=O)[C@H](NCc2ccccc2)[C@H]1O | 8.33 µM (active) | – | –
22 | CC(C)c1cc(C(=O)N2Cc3ccc(CN4CCN(C)CC4)cc3C2)c(O)cc1O | 105 nM (active) and 58 nM (active) | – | –
23 | CN(C)CC(C)(C)CNc1nn2c(-c3ccccc3)nnc2cc1C1CCC1 | 4.18 µM (active) | – | inactive
24 | CC[C@@H]1C(=O)N(C)c2cnc(Nc3ccc(C(=O)NC4CCN(C)CC4)cc3OC)nc2N1C1CCCC1 | 0.0166 µM (active) | – | –
25 | Cn1c(=O)n(-c2ccc(C(C)(C)C#N)cc2)c2c3cc(-c4cnc5ccccc5c4)ccc3ncc21 | 326 nM (active) and 26.4 nM (active) | – | –
26 | Nc1ccccc1NC(=O)c1ccc(CNc2nccc(-c3cccnc3)n2)cc1 | 1.64 µM (active) | – | –
27 | O=C(O)C1(Cc2cccc(Nc3nccs3)n2)CCC(Oc2cccc(Cl)c2F)CC1 (stereo not given) | 2.64 µM (active) and 1.3 µM (active) | – | –
28 | O=C(Nc1ncc(-c2cc(C(F)F)nn2-c2c(Cl)cccc2Cl)s1)C1CC1 | 1.05 µM (active) | – | –
29 | Cn1c2ccccc2c2c3c(c4c5ccccc5n(CCC#N)c4c21)CNC3=O | 2.35 µM (active) and 7.31 µM (active) | – | –
30 | Cc1[nH]c2ccccc2c1CCNCc1ccc(C=CC(=O)NO)cc1 | 0.418 µM (active) | – | –
31 | O=C(CCCCCCNC(=O)c1cnc(N(c2ccccc2)c2ccccc2)nc1)NO | 13.2 µM (active) and 7.31 µM (active) | – | –
32 | CC(C)(O)c1cc2nc(-c3cnc(N)nc3)nc(N3CCOCC3)c2s1 | 372 nM (active) and 1.3 µM (active) | – | –
33 | Cc1c(CN2CCN(S(C)(=O)=O)CC2)sc2c(N3CCOCC3)nc(-c3cnc(N)nc3)nc12 | 59 nM (active) and 326 nM (active) | – | –
34 | Cc1cc(Nc2cc(NC(=O)c3c(Cl)cccc3Cl)ccn2)nc(N)n1 | 0.935 µM (active) | – | –
35 | CS(=O)(=O)N1CCN(Cc2cc3nc(-c4cccc5[nH]ncc45)nc(N4CCOCC4)c3s2)CC1 | 372 nM (active) and 1.84 µM (active) | – | –
36 | COc1cc(Nc2ncc(F)c(Nc3ccc4c(n3)N(COP(=O)(O)O)C(=O)C(C)(C)O4)n2)cc(OC)c1OC | 3.72 µM (active) and 7.31 µM (active) | – | –
37 | OCc1ccc(-c2ccc(-c3ccc(CO)s3)o2)s1 | 0.142 µM (active) | – | –
